From PubChem BioAssay AID743332 (Broad Institute, 2014) come the findings set out here.

Potency and affinity values are given separately. Activity calls are given as the source filed them.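 How the source made its calls: active means at least 35% decrease in signal relative to neutral control well mean; inactive means the rest, opposite-direction activity included.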

This assay deals with Caspase-6 (Homo sapiens) (UniProt P55212). The assay is described as follows: human caspase-6 inhibitors, dose response, biochemical, VEID-R110 fluorescence, dry powder retest (AID 743332). The conditions noted are these: purified caspase-6, Z-VEID-R110 cleavage fluorescence; series mostly up to 35 µM; activity change, negative = inhibition: at the top concentration.
Caspase-6 (Homo sapiens), sequence (P55212 24-179 limits assumed): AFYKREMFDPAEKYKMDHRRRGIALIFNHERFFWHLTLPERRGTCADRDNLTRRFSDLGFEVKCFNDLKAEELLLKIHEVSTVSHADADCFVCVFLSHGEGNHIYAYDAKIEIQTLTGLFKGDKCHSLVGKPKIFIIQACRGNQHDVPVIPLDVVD
Caspase-6 (Homo sapiens), sequence (P55212 194-293 limits assumed): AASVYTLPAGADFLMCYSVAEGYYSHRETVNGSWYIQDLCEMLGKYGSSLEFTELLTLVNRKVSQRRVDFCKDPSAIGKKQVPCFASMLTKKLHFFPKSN
For the molecule `Cc1ccc(C(=O)N2CCCN(S(=O)(=O)c3ccc(C)cc3)CC2)cc1`, the “activity change, negative = inhibition” value was 9.58% (inactive).

For the molecule `O=C(c1ccoc1)N1CCN(S(=O)(=O)c2cccnc2)CC1`, the “activity change, negative = inhibition” value was 5.59% (inactive).

Regarding `O=C(c1ccc(F)cc1)N1CCCN(S(=O)(=O)c2ccc(F)cc2)CC1`, the “activity change, negative = inhibition” value is 5% (inactive).

For `O=C(c1ccc2c(c1)OCCO2)N1CCN(S(=O)(=O)c2ccccc2)CC1`, the “activity change, negative = inhibition” value was 6.42% (inactive).

On to `[O-][n+]1c2c(nn1-c1ccccc1Cl)-c1nonc1CC2`, for which the “activity change, negative = inhibition” value is 4.6% (inactive).

As to `CC(=O)Nc1ccc(S(=O)(=O)N2CCN(C(=O)c3ccc(C)cc3)CC2)cc1`, the “activity change, negative = inhibition” value is 5.54% (inactive).

As to `O=C(c1cccs1)N1CCN(S(=O)(=O)c2ccccc2)CC1`, the “activity change, negative = inhibition” value is 0.185% (inactive).

On to `Cc1ccc(S(=O)(=O)N2CCN(C(=O)C3COc4ccccc4O3)CC2)cc1` (configuration not stated), for which the “activity change, negative = inhibition” value is 5.54% (inactive).

Consider `Cc1ccc(C(=O)N2CCN(S(=O)(=O)c3ccccc3)CC2)o1`, for which the “activity change, negative = inhibition” value was 0.801% (inactive).

Turning to `CC(=O)N1CCCc2cc(S(=O)(=O)N3CCN(C(=O)C4COc5ccccc5O4)CC3)ccc21` (configuration not stated), the “activity change, negative = inhibition” value is 12% (inactive).

As for `O=C(c1ccccc1)N1CCN(S(=O)(=O)c2ccc(Cl)cc2)CC1`, the “activity change, negative = inhibition” value is 3.42% (inactive).

As for `CC(=O)Nc1ccc(S(=O)(=O)N2CCN(C(=O)c3ccccc3)CC2)cc1`, the “activity change, negative = inhibition” value was 10.7% (inactive).

For the molecule `O=C(C1COc2ccccc2O1)N1CCN(S(=O)(=O)c2ccccc2F)CC1` (configuration not stated), the “activity change, negative = inhibition” value is -2.1% (inactive).

For `O=C(c1ccccc1)N1CCN(S(=O)(=O)c2cccnc2)CC1`, the “activity change, negative = inhibition” value is 5.36% (inactive).

With `COc1ccc(S(=O)(=O)N2CCN(C(=O)c3ccccc3)CC2)cc1`, the “activity change, negative = inhibition” value was 1.2% (inactive).

For `[O-][n+]1c2c(nn1-c1ccccc1)-c1nonc1CC2`, the “activity change, negative = inhibition” value was 4.39% (inactive).

For `Cc1ccc(C(=O)N2CCN(S(=O)(=O)c3ccc4c(c3)OCCO4)CC2)cc1`, the “activity change, negative = inhibition” value is -11% (inactive).
